PubChem BioAssay
Calls of active or inactive are those of the source. Unless noted, no rule for the calls is given here.

What was measured:
[1] = system: XIP peptide (Xip251-270) binding; assay: small-molecule binders of XIP peptide, primary screen, biochemical, small-molecule microarray, fluorescence 635/667 nm, 0.1 µg/mL protein (AID 1182); settings: fluorescent protein binding, 635 nm, higher = more signal, called active from +8 up or from −8 down
[2] = system: XIP peptide (Xip251-270); assay: small-molecule binders of XIP peptide, primary screen, biochemical, small-molecule microarray, fluorescence 635/667 nm, 0.5 µg/mL protein (AID 1183); settings: small-molecule microarray binding, fluorescence 635 nm; higher = more signal
[3] = Plasmodium falciparum growth inhibition, primary screen, strain 3D7, DAPI fluorescence, 100 nL (AID 1184);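 also: parasites grown inside human red blood cells in medium with human serum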; settings: P. falciparum 3D7 growth, 3 d, higher = more signal
[4] = biological target: Homeobox protein Hox-A13 (Mus musculus) (UniProt Q62424); assay: inhibitors of HoxA13-DNA binding, primary screen, biochemical, fluorescence polarization, labeled oligonucleotide (AID 1185); settings: 15 min, higher = more signal, called active from +8 up or from −8 down
[5] = inhibitors of hydroxyurea-induced Chk1 phosphorylation, primary screen, imaging, HeLa, phospho-Chk1 antibody, percent positive cells (AID 1186); settings: hydroxyurea-induced phospho-Chk1 immunofluorescence imaging, higher = more signal
[6] = inhibitors of hydroxyurea-induced Chk1 phosphorylation, primary screen, imaging, HeLa, phospho-Chk1 nuclear intensity (AID 1187); settings: hydroxyurea-induced phospho-Chk1 immunofluorescence imaging, higher = more signal

Sequence of Homeobox protein Hox-A13 (Mus musculus) (Q62424 whole entry, looked up): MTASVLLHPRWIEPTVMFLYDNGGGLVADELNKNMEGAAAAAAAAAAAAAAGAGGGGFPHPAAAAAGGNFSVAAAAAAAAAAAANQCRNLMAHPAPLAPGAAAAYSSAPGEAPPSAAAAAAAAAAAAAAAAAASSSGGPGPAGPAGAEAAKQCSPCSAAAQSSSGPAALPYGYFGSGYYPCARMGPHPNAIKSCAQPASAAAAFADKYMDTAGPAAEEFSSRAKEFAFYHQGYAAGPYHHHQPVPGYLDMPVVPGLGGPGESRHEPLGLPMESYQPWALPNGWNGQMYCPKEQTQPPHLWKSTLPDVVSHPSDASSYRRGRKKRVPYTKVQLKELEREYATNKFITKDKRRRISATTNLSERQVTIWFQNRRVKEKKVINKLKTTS

Row | Structure (SMILES) | composite z-score [1] | composite z-score [2] | z-score [3] | z-score [4] | z-score [5] | z-score [6]
1 | CN1C(=O)C2C=CC(C(O)c3cccc(O)c3)N(Nc3ccccc3)C2C1=O (configuration not stated) | -0.252 (inactive) | -0.0631 | 0.655 | -0.751 (inactive) | 0.0011 (inactive) | 0.118 (inactive)
2 | CCCC[C@@H](O)C1=C(COc2ccccc2)C[C@H]2C(=O)N(C)C(=O)[C@H]2[C@H]1CO | -0.35 (inactive) | -0.442 | -0.764 | -3.48 (inactive) | -1.66 (inactive) | -1.41 (inactive)
3 | COC(=O)[C@@]1(Cc2ccc(OC)cc2)[C@H]2c3cc(C(=O)N(C)C)n(CCO)c3C[C@H]2CN1C(=O)c1ccccc1 | -0.509 (inactive) | -0.947 | 0.302 | -4.38 (inactive) | 0.931 (inactive) | 0.524 (inactive)
4 | COc1ccc([Si](C)(C)[C@@H]2[C@@H](CC(=O)N(CCO)Cc3ccccc3)O[C@]3(C(=O)N(Cc4cccc(N5C(=O)c6cccc7cccc5c67)c4)c4ccccc43)[C@H]2C)cc1 | -0.338 (inactive) | 0.604 | -2.52 | -0.625 (inactive) | -0.512 (inactive) | 0.0885 (inactive)
5 | CCOC(=O)C1=CC[C@@H](c2cccc(Cl)c2)N(S(=O)(=O)c2ccc(C)cc2)C1 | 1.46 (inactive) | 0.662 | -0.639 | -1.21 (inactive) | -0.566 (inactive) | -0.272 (inactive)
6 | COc1ccc(NC(=O)O[C@H]2[C@H](OC(=O)Nc3ccccc3)[C@H](OC(=O)Nc3ccccc3)[C@@H](OC)O[C@@H]2CO)cc1 | 0.635 (inactive) | 0.934 | -2.37 | -6.24 (inactive) | 0.131 (inactive) | 0.288 (inactive)
7 | Cc1cc(C)cc(N2C(=O)CSC2c2cccc([N+](=O)[O-])c2)c1 (configuration not stated) | 0.397 (inactive) | 0.521 | -0.0855 | 0.0457 (inactive) | -0.251 (inactive) | -0.335 (inactive)
8 | COCCOC(=O)N1C(=O)[C@@]2(c3cc(C#Cc4ccc(OC)cc4)ccc31)[C@H](c1ccccc1OCCO)N1[C@H](c3ccccc3)[C@H](c3ccccc3)OC(=O)[C@H]1[C@@H]2C(=O)N1CCCCCCC1 | 1.93 (inactive) | 0.319 | -2.02 | 4.73 (inactive) | -0.434 (inactive) | -0.648 (inactive)
9 | CC(C)(C)OC(=O)CC[C@@]1(C(=O)NCc2ccccc2)N=C(c2ccc(OCCCO)cc2)O[C@@H]1c1ccccc1N=[N+]=[N-] | -0.208 (inactive) | 0.759 | -2.1 | -1.44 (inactive) | -0.347 (inactive) | 0.14 (inactive)
10 | COCCOC(=O)N1C(=O)[C@@]2(c3cc(C#CC4=CCCCC4)ccc31)[C@H](c1ccccc1OCCO)N1[C@H](c3ccccc3)[C@H](c3ccccc3)OC(=O)[C@H]1[C@@H]2C(=O)Nc1nc2ccccc2s1 | 0.469 (inactive) | 0.484 | -1.8 | 3.53 (inactive) | 0.325 (inactive) | 0.587 (inactive)
11 | NCCCCCNC(=O)[C@@H]1C[C@@H]2C(=O)NCC(=O)N2[C@@H]1c1cccc(OCCO)c1 | 0.318 (inactive) | 0.782 | -1.28 | -1.43 (inactive) | 0.518 (inactive) | 0.503 (inactive)
12 | CCCCC(O)C1C=CC2C(=O)N(c3ccccc3)C(=O)C2N1Nc1ccc(C(C)C)cc1 (configuration not stated) | -0.0775 (inactive) | 0.706 | -0.243 | -2.48 (inactive) | -0.638 (inactive) | -1.2 (inactive)
13 | CCC(CC)C(O)C1C=CC2C(=O)N(c3ccccc3)C(=O)C2N1Nc1ccc(C(C)C)cc1 (configuration not stated) | 0.0969 (inactive) | 0.586 | -0.615 | -3.2 (inactive) | -0.681 (inactive) | -0.765 (inactive)
14 | O=C1NC(=O)C2C1C=CC(C(O)c1cccc3ccccc13)N2Nc1ccc(Cl)cc1Cl (configuration not stated) | 1.46 (inactive) | 0.497 | -0.0879 | -4.57 (inactive) | 0.461 (inactive) | 0.3 (inactive)
15 | COC(=O)c1c2oc(c1C(=O)OC)C(=O)N(Cc1ccccc1)Cc1cn(nn1)C[C@H](Cc1ccccc1)NC(=O)N[C@H](CO)CC2 | -0.255 (inactive) | -0.057 | -0.886 | -4.5 (inactive) | -0.962 (inactive) | -0.745 (inactive)
16 | CCCCC(=C=CC[C@@H](O)c1ccccc1OCCO)C[C@@H](O)COCc1ccccc1 | -0.175 (inactive) | 0.868 | -1.67 | -4.72 (inactive) | 0.193 (inactive) | 1.06 (inactive)
17 | CN(C)C(=O)[C@]1(CCS(=O)(=O)c2ccccc2)N=C(c2ccc(OCCCO)cc2)O[C@@H]1c1ccccc1N=[N+]=[N-] | 1.1 (inactive) | 0.821 | -2.34 | -3.11 (inactive) | -0.197 (inactive) | -0.447 (inactive)
